The whole screen tested about 320,000 compounds, of which about 2,100 (0.66%) were called active. Roughly 53% stayed inconclusive and do not appear here. The call rests on the fitted dose curve; in most records, active means well fitted inhibition curve with a large enough effect in the signal ratio, with a control signal flat (not every such curve was filed as active); inconclusive means small, poorly fitted or top-dose-only effect, or effect the other way, or a change in a side signal; inactive means flat fitted curve, though single readings scatter; the % refers to the signal ratio. This excerpt belongs to a sample that is enriched for actives.
Assay: qHTS Assay for Lipid Storage Modulators in Drosophila S3 Cells;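 on cell number change: cells counted by Cell Tracker Red CMTPX staining in the red channel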
Settings: BODIPY lipid droplet fluorescence, 18-24 h, cells fed with added oleic acid; cell number change: measured here: cell count max response; series mostly up to 46.1 µM
Method in brief: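 Drosophila S3 cells got compounds at several concentrations plus oleic acid (400 uM solution). Laser-scanning cytometry with 488 nm excitation read lipid droplets at 500-530 nm and cells at 575-640 nm. Percent activity was relative to 20 uM Triacsin C.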
Potency means the concentration at half of the fitted maximal effect.

Compound	Potency	cell number change [%]
Cn1cc(CNC(=O)c2ccc(OC3CCN(Cc4ccccn4)CC3)cc2)cn1	inactive	–
Nc1nc(N)nc(-c2cc([N+](=O)[O-])ccc2O)n1	inactive	-17.3
COc1ccc(OC[C@@H](O)CNC(=O)c2cccc3c2C(=O)c2ccc(Cl)cc2S3(=O)=O)cc1	inactive	6.27
COc1ccc(N(C(=O)c2snc(C(N)=O)c2N)C(C(=O)NC2CCCC2)c2cc(OC)ccc2OC)c(OC)c1 (centres undefined)	inactive	-0.901
CC(C)NC(=O)c1[nH]nc2c1CCc1ccccc1-2	inactive	-0.945
CC(C)(C)OC(=O)[C@H](Cc1ccccc1)NC(=O)c1[nH]cnc1C(=O)Nc1ccc(Cl)cc1	inactive	-19.3
COc1ccc(S(=O)(=O)NCCc2c[nH]c3ccc(Cl)cc23)cc1	20.6 µM (active)	–
CC1=C(C(=O)Nc2ccccc2)C(c2cccs2)NC(=O)N1 (centres undefined)	inactive	-4.1
COc1ccccc1NC(=O)C1CCCN(c2cnccn2)C1 (centres undefined)	inactive	17.3
CCOC(=O)C(=O)NC(C)CCc1ccccc1 (centres undefined)	inactive	-12.3
COc1ccc(C2C(C(=O)c3ccco3)=C(O)C(=O)N2CC2CCCO2)c(OC)c1 (centres undefined)	inactive	-0.87
CC(=O)NC(c1ccc(C(C)C)cc1)c1ccc2cccnc2c1O (centres undefined)	inactive	–
COc1cc(F)c(C2=CC(=O)C[C@H](c3ccc4c(c3)OCO4)C2)cc1F	inactive	-8.29
CC12CN3CCN(CC(C3)C1(O)CN1CCOCC1)C2 (centres undefined)	4.61 µM (active)	0.875
CC(NC(=O)c1ccncc1)C(c1cccs1)N1CCOCC1 (centres undefined)	inactive	1.4
COc1ccc(OC)c(C(=O)CSc2nnc(Cc3cccs3)n2C)c1	inactive	-18.3
O=C1CCCN1S(=O)(=O)c1ccccc1	inactive	-14.6
O=C(Nc1ccccc1C(=O)NCCCN1CCOCC1)c1ccc(Cl)cc1	inactive	1.08
Cc1c(C(=O)N2CCN(CCc3ccccn3)CC2)oc2ccc(F)cc12	inactive	0.99
CCCOc1ccc(N2C(=O)CC(NCCc3ccc(S(N)(=O)=O)cc3)C2=O)cc1 (centres undefined)	inactive	11.4
COCCN(C(=O)CCC(=O)Nc1cc(C)on1)C(C(=O)NC1CCCC1)c1ccccc1C (centres undefined)	inactive	7.81
Cc1nn(CC(=O)NCCc2ccc(Cl)cc2)c(=O)c2cccn12	inactive	14.2

Compound	Potency	cell number change [%]
Cc1ccc(S(=O)(=O)N(C)C)cc1NC(=O)COC(=O)c1ccc(Cl)cc1	inactive	–
CC(=O)Nc1nc(-c2cccs2)cs1	inactive	-17
Cc1cccc(NC(=O)CS(=O)(=O)c2cn(C)c3ccccc23)c1	inactive	-0.98
O=C(Nc1ccc(S(=O)(=O)N2CCCC2)cc1)c1ccc(CN2CCOCC2)cc1	inactive	0.801
CCS(=O)(=O)N1CCN(S(=O)(=O)c2ccc(S(=O)(=O)NC3CC3)cc2)CC1	6.51 µM (active)	8.57
COc1cc2c(cc1OC)CN(C(=O)Nc1ccccc1)CC2	inactive	6.01
O=C(NCCN1CCN(C(=O)c2cccc([N+](=O)[O-])c2)CC1)C(=O)NCc1ccc(Cl)cc1	6.51 µM (active)	-18.5
O=C(CCN1C(=O)/C(=C\c2ccco2)SC1=S)Nc1ccc(C(=O)O)c(O)c1	inactive	1.15
OC1(CN2CCOCC2)C2CN3CCN(C2)CC1(c1ccccc1)C3 (centres undefined)	inactive	10
CCOC(=O)c1nnn(-c2nonc2N)c1CSc1nnc(N)s1	inactive	–
O=C(CSc1ncnc2sccc12)Nc1ccc(S(=O)(=O)N2CCOCC2)cc1	14.6 µM (active)	4.37
CCN(CC(=O)NC1CCCC1)S(=O)(=O)c1ccc(C)cc1	inactive	–
Cn1c(N)c(C(=O)COC(=O)COc2ccccc2C#N)c(=O)n(C)c1=O	inactive	–
CCN(C(=O)c1cc2c(=O)n3cccc(C)c3nc2n1CCCOC)C1CCCCC1	23.1 µM (active)	8.25
O=C(CN1CCC(NC(=O)c2ccccc2F)CC1)NCc1ccc(F)cc1	20.6 µM (active)	-14.5
CC1CCN(C(=O)c2[nH]cnc2C(=O)NCC(=O)OCc2ccccc2)CC1	inactive	12.3
CC(C)(C)NC(=O)NC(=O)COC(=O)Cn1cnc2ccccc2c1=O	inactive	-17.2
N#Cc1cccc(S(=O)(=O)Nc2c(NC3CCCCC3)c3ccccc3oc2=O)c1	inactive	-28.3
CN1C(=O)C(=C2CCCCCC2)SC1=S	inactive	-2.61
CC(=O)c1c(C)[nH]c(C(=O)Nc2ccccn2)c1C	29.1 µM (active)	-7.6
Cc1cc(C(=O)Nc2c(C)nn(Cc3ccc(Cl)cc3)c2C)no1	inactive	-17.6
COc1ccc(N2CCN(CC(=O)c3ccc(Cl)cc3)CC2)cc1	6.51 µM (active)	–

Compound	Potency	cell number change [%]
Cc1cc(=O)n2nc(N3CCCC(C(=O)NCc4ccccc4)C3)sc2n1 (centres undefined)	inactive	-4.61
O=C(Nc1ccc(S(=O)(=O)N2CCCCCC2)cc1)c1ccco1	inactive	–
CC(=O)Nc1ccccc1NC(=O)C/C(C)=N/NC(=O)C1CCCCC1	inactive	-3.17
COc1ccc(CC(=O)NCC2CCCN(Cc3ccccc3Cl)C2)cc1 (centres undefined)	inactive	-2.61
CCCCn1c(=N)n(CC(=O)O)c2ccccc21	inactive	-0.932
CC(C)CC(=O)Nc1ccc(C(=O)CN2CCN(c3ccc(O)cc3)CC2)cc1	4.61 µM (active)	-10.4
COc1cc([N+](=O)[O-])ccc1NC(=O)CC1SC(=Nc2ccc(F)cc2)N(CCC2=CCCCC2)C1=O (centres undefined)	23.1 µM (active)	-22.5
Cc1ccc2occ(/C=N/NC(=O)c3ccccc3O)c(=O)c2c1	inactive	1.16
Cc1oc(C(=O)O)cc1COc1cccc2cccnc12	6.51 µM (active)	7.93
Cc1cc(C)c(-c2csc(NC(=O)/C=C/c3cccs3)n2)c(C)c1	16.4 µM (active)	-27.5
C=CC(C)N1C(=O)S/C(=C\c2ccc(N3CCOCC3)cc2C)C1=O (centres undefined)	4.11 µM (active)	–
C=CCn1c(=O)c2c(nc(-n3nc(C)cc3C)n2C)n(C)c1=O	inactive	–
O=C(OCc1cc(Cl)ccc1OC(F)F)c1cncc(Br)c1	inactive	–
Cn1c(N)c(C(=O)COC(=O)c2ccc(Cl)c(S(=O)(=O)N3CCCC3)c2)c(=O)n(C)c1=O	inactive	1.25
CC(=O)Nc1cc2cc(NS(=O)(=O)c3ccc(Cl)cc3)ccc2oc1=O	inactive	9.39
CC(C)NCC(O)COCCOc1ccc(Br)cc1 (centres undefined)	inactive	23.8
CC(=O)NCCc1nc2ccccc2n1CCOc1ccccc1	inactive	18.1
Cc1cc(-c2csc(N)n2)c(C)n1CCc1ccccc1	inactive	-18.9
CCOC(=O)C(C(=O)NCCCN1CCOCC1)C1CCCCC1 (centres undefined)	inactive	5.53
CCN(Cc1ccccc1)C(c1ccncc1)c1nnnn1C(C)(C)C (centres undefined)	inactive	1.49
O=C(C[n+]1ccccc1)N/N=C/c1cccc(Cl)c1Cl	inactive	4.15
O=C(OCc1ccc(F)cc1)c1cc(=O)c2ccccc2o1	inactive	11.3

Compound	Potency	cell number change [%]
COCCOC(=O)/C(C#N)=C/c1cn(Cc2ccccc2)nc1-c1cccnc1	inactive	-16.4
CCOCCCNC(=O)c1c(-c2ccccc2)noc1C	20.6 µM (active)	-15.4
CC(C(=O)NC1CCCC1)N(c1ccc(Oc2ccccc2)cc1)S(C)(=O)=O (centres undefined)	inactive	11.4
Cc1onc(-c2ccccc2Cl)c1C(=O)Nc1ccccc1	inactive	6.9
COc1cc(NCC(=O)Nc2cccc(S(=O)(=O)N3CCCCC3)c2)cc(OC)c1OC	inactive	-2.08
CC(C)(C)c1ccc(/C=N/NC(=O)C2CCCC2)cc1	inactive	-15.9
CCOc1ccc(S(=O)(=O)N2CCC(C(=O)NCC3CCCO3)CC2)cc1Cl (centres undefined)	inactive	20.5
Cn1ncc2c(Nc3cccc([N+](=O)[O-])c3)ncnc21	inactive	-17
O=C(O)c1cccc2c3c([nH]c12)CCCC3	inactive	23.1
CN(c1ccccc1)C(c1ccc(F)cc1)c1nnnn1CC1CCCO1 (centres undefined)	inactive	–
Cn1c(=O)c(C(=O)NCc2ccccc2)c(O)c2ccccc21	inactive	–
O=C(Cc1ccc(Cl)c(Cl)c1)Nc1ccc(S(=O)(=O)Nc2ncccn2)cc1	inactive	8.75
COc1ccc(-c2cc(C(=O)O)[nH]n2)cc1OC	18.4 µM (active)	-22.4
Cc1ccc(NC(=O)C(C)SCC(=O)Nc2ccc(F)cc2)cc1S(=O)(=O)N1CCOCC1 (centres undefined)	inactive	–
CCOC(=O)c1c(NC(=O)c2ccccc2C(=O)O)sc2c1CCC2	inactive	7.14
CC(CNC(=O)CCCn1ncn2c(cc3occc32)c1=O)c1ccccc1 (centres undefined)	inactive	24
Cc1cccc(N2C(=O)c3ccc(C(=O)Nc4c[nH]c(=O)[nH]c4=O)cc3C2=O)c1	inactive	-0.423
COc1ccc(OC)c(/C=C/C(=O)N2CCN(S(=O)(=O)c3cc(C)ccc3C)CC2)c1	inactive	6.55
CSc1nc(-c2ccc(Cl)cc2Cl)[nH]c(=O)c1C#N	32.6 µM (active)	-67
Cc1[nH]n(-c2ccccc2)c(=O)c1N=Nc1ccc2c(c1)OCO2	inactive	-5.87
CCOc1ccc(Cl)cc1S(=O)(=O)N1CCCC1	inactive	23.3

— PubChem BioAssay AID2685 (National Center for Advancing Translational Sciences (NCATS), 2010)
